The values that follow come from PubChem BioAssay AID431 (Sanford-Burnham Center for Chemical Genomics, 2006).

Among all 63,000 compounds or so, about 1,100 (1.7%) were called active. The sample as a whole holds a higher share of actives than the screen did. Potency and affinity values are given separately. Unmarked numbers belong to inactive results.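 How the source made its calls: active means compounds whose percent cytotoxicity in the single-dose primary screen, scaled between solvent and toxic-drug controls, exceeds 50; inactive means the rest.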

This test in a line: cytotoxicity in KRAS-transformed pancreatic duct cells, primary screen, cell-based, fluorescence, HTS (AID 431).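 Further: 0% = DMSO solvent wells and 100% = doxorubicin-treated wells.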 The note with it: HPDE-C7K KRASV12 cells, Alamar Blue viability, 48 h; at 10 µM; active compounds read high. A general note: The colour change of resazurin is a common sign of viable cells or microbes.
For `CCOc1ccc(OCC)c(NC(=O)CSc2nc3ccccc3c(=O)n2C)c1`, the cytotoxicity is 16.7%.
Under `CCC(C)(C)NC(=O)C(c1ccccc1F)N(Cc1ccco1)C(=O)Cn1nnc2ccccc21` (stereo not given) stands -4.3%; under `CCCCCC1CC(CC(=O)O)C(=O)O1` (stereo not given), -13.6%.
In the case of `FC(F)(F)c1cc(-c2ccco2)nc(-n2cnc3ccccc32)n1` it was 41.5%; in that of `NC(=O)c1c(NC(=O)Cc2cccs2)sc2c1CCC2`, -2.4%.
In the case of `COCCNC(=O)CSc1nc(-c2ccc(OC)c(OC)c2)cc(C(F)(F)F)n1` it was -8.7%; in that of `CCC(=O)Nc1ccc(NC(=O)c2c(C)nc3ccccn23)cc1`, -2.5%.
For the compound `O=C(Nc1cc(C(F)(F)F)ccc1N1CCOCC1)c1cccnc1`, the cytotoxicity was 2.2%.
Under `Cc1cc(-c2ccccc2)nc(N2CCN(c3ccccn3)CC2)n1` stands 5.4%.
Under `O=C(Nc1ccccc1Cl)c1cnccn1` stands -6.1%; under `CC(C)(C)c1ccc(-c2nc(C#N)c(NCc3ccncc3)o2)cc1`, 60.5% (active); under `Cc1nc(SCC(=O)N2CCN(c3ccccc3)CC2)c2oc3ccccc3c2n1`, 54.9% (active).
In the case of `COC(=O)c1c(C(=O)OC)c2n(c1C)Cc1ccccc1C2` it was 3%; in that of `COC(=O)C(NC(C)=O)(Nc1ccccc1)C(=O)OC`, 27.5%; in that of `COc1cc2ccccc2cc1C(=O)N1CCN(C)CC1`, -4.6%.
Turning to `CCCSc1nnc(Sc2nnnn2-c2ccccc2)s1`, the cytotoxicity was 88.2% (active).
In the case of `CS(=O)(=O)N1CCc2cc(S(=O)(=O)N3CCN(Cc4ccc5c(c4)OCO5)CC3)ccc21` it was 7.7%.
In the case of `Cc1cc(NC(=O)CSc2nc(-c3ccccc3)cs2)no1` it was -7.6%.
In the case of `O=S(=O)(c1ccc(Oc2ccc(S(=O)(=O)N3CCOCC3)cc2)cc1)N1CCOCC1` it was -9%; in that of `Cc1ccc(/C(C#N)=C\c2cn(C)c3ccccc23)cc1`, 35.2%; in that of `COc1ccc(-c2onc(C)c2-c2ccccc2)c(O)c1`, 15.1%.
For `CSc1nnc([C@H](C)NC(=O)OC(C)(C)C)o1`, the cytotoxicity was -22.1%.
`CN1C(=O)CC(N2CCN(C(c3ccccc3)c3ccccc3)CC2)C1=O` (stereo not given): the cytotoxicity is -16.6%.
With `CC(=O)Nc1cc2c(cc1C(=O)C(C)C)OCCO2`, the cytotoxicity was -0.7%.
Under `C=C(C)c1ccc(C(C)(C)NC(=O)NCc2ccco2)cc1` stands 8.8%; under `COc1cccc(NC(=O)c2ccccc2-c2nc(-c3ccccc3)no2)c1`, 25.4%.
In the case of `Cc1cc(Nc2cccc(C)c2C)n2nc(C)nc2n1`, the cytotoxicity is 9%.
Under `COc1ccc(CCNC(=O)C2=COCCO2)cc1` stands -8.1%; under `COc1ccc(OC)c(C2C(C(C)=O)=C(O)C(=O)N2CCN2CCOCC2)c1` (stereo not given), 3.1%.
Under `CC(=O)c1ccc(NC(=O)c2noc3c2CCCCC3)cc1` stands 16.4%; under `Cc1ccc(C2(C)NC(=O)N(CC(=O)Nc3ccc4c(c3)OCO4)C2=O)cc1` (stereo not given), -4.8%.
In the case of `COc1ccc(C(=O)/C=C/Nc2c(C)n(C)n(-c3ccccc3)c2=O)cc1OC` it was 20.1%; in that of `CCc1ccc2c(COn3nnc4ccc(S(=O)(=O)N(C)C)cc43)cc(=O)oc2c1`, 62% (active).
With `CC(C)(C)c1ccc(C(O)CCCN2CCC(C(O)(c3ccccc3)c3ccccc3)CC2)cc1` (stereo not given), the cytotoxicity was 121% (active).
In the case of `CCCCCCc1cc2cc(C(=O)NC)c(=N)oc2cc1O`, the cytotoxicity was 30.5%.
In the case of `OC(Cn1ccnc1)c1ccc(Cl)cc1Cl` (stereo not given) it was 0.4%.
In the case of `CC(=O)N1CCc2c(sc(NC(=O)CN3C(=O)CCC3=O)c2C(N)=O)C1` it was 0.3%; in that of `O=C(/C=N\O)NCCCNCc1ccccc1`, 11%; in that of `Cc1cccc(N2CCN(C(=O)CCn3c(=S)[nH]c4cc5c(cc4c3=O)OCO5)CC2C)c1` (stereo not given), 62.5% (active).
Under `CCOc1ccccc1NC(=O)CN(c1ccc(OC)cc1)S(=O)(=O)c1c(C)noc1C` stands 52.8% (active).
`Cc1cc(C)n(CNc2nc(C(F)(F)F)cs2)n1`: the cytotoxicity was -4.6%.
On to `Cc1ccc(NC(=O)CN2C(=O)COc3ccc(C)cc32)nc1`, for which the cytotoxicity was 5.6%.
Regarding `Nc1ccc2c(c1)-c1ccccc1S(=O)(=O)N2`, the cytotoxicity is 16.8%.
In the case of `O=c1c2c3nc4ccccc4nc3n(-c3cccc(F)c3)c2ncn1Cc1ccc2c(c1)OCO2` it was 7.3%.
For `COc1ccc(-c2nc(N)ncc2Oc2ccccc2Br)c(O)c1`, the cytotoxicity is 3.7%.
Under `Clc1ccc(COn2nnc3ccccc32)c(Cl)c1` stands 0.9%; under `COc1ccc(OC)c(NC(=O)CSc2nnc(CNC(=O)COc3ccc(Cl)cc3)o2)c1`, -3%.
Under `Cc1nc2ccc(C(=O)c3ccccc3)cc2[nH]1` stands 1.1%; under `CCOc1ccc(-c2nn3c(-c4ccc(F)cc4)nnc3s2)cc1`, 9.9%.
`Cc1cc(C(=O)COc2ncnc3sccc23)c(C)n1C1CC1`: the cytotoxicity is -0.1%.
In the case of `O=[n+]1c2c(n([O-])c3cc(F)ccc31)CCCC2` it was 0.3%; in that of `N=c1c(C(=O)NC2CCCC2)cc2c(=O)n3ccccc3nc2n1CCN1CCOCC1`, -8.1%; in that of `Cn1nnnc1SCCNC/C=C/c1ccccc1`, 14.4%.
As to `Cc1ccc2c(c1)NC(=O)C(CC(=O)NCCN(CC(C)C)CC(C)C)O2` (stereo not given), the cytotoxicity was 15.6%.
With `O=S(=O)(NC1CCCC1)c1ccccc1Cl`, the cytotoxicity is -5.7%.
For the compound `CC1CCN(S(=O)(=O)c2ccc3[nH]cc(C(=O)NCCN4CCOCC4)c(=O)c3c2)CC1`, the cytotoxicity is 57.8% (active).
With `Cc1nc2cc(-c3cccc(F)c3)nn2c(C)c1CCC(=O)N1CCN(c2ccccn2)CC1`, the cytotoxicity is -4.7%.
In the case of `CCC1CCCCN1c1nc(-c2ccncc2)nc2ccccc12` (stereo not given) it was -15.6%; in that of `COC(=O)CSc1nc(-c2cccs2)ccc1C#N`, 12.6%; in that of `O=C1CC(c2ccco2)CC(O)=C1C=Nc1cc(Cl)ccc1O` (stereo not given), 75.8% (active).
In the case of `COCCSc1nnc(NC(=O)CSCc2ccccc2)s1` it was 16.5%; in that of `COc1ccccc1NC(=O)CSc1nnc(C)n1Cc1ccccc1`, -12.1%.
Under `Cc1cnc(NC(=O)COc2ccccc2)s1` stands 1.6%; under `CCCSC1=N/C(=C\C=C\c2ccco2)C(=O)S1`, 51.9% (active); under `CC(C)(NO)/C(=N/O)c1ccc(Br)cc1`, -3.6%.
Turning to `COC(=O)c1ccc(-n2nnnc2SCC(=O)N2CCCCC2)cc1`, the cytotoxicity was -30.4%.
Under `CC(=O)Nc1cc(-c2nn3c(C)nnc3s2)ccc1C` stands 6.7%.
In the case of `COC(=O)c1ccc(OCC(=O)c2ccc(O)cc2O)cc1` it was 0.1%; in that of `CC(C)C(=O)N1CCc2cc(-c3csc(N)n3)ccc21`, -1%.
In the case of `CCOC(=O)/C=C1\SCC(=O)N1Cc1nnc(-c2ccccc2Br)o1` it was -23.5%.
Take `Cc1c(C(C)O)nnn1-c1nonc1N` (stereo not given): the cytotoxicity is 7.8%.
Regarding `CCOC(=O)c1c(C)[nH]c(C(=O)CN2C(=O)NC(C)(c3ccc(C)cc3)C2=O)c1C` (stereo not given), the cytotoxicity was 29.2%.
In the case of `CN1C(=O)CSc2ccc(NC(=O)N3CCC(N4CCCCC4)CC3)cc21` it was -15.1%; in that of `Cc1nc(C)c(C(=O)NCc2ccc(Cl)cc2)o1`, -5.4%.
Under `COc1ccccc1-c1nnc2sc(-c3ccc(N(C)C)cc3)nn12` stands 44%; under `COCCn1c(SC(C)C(=O)Nc2ccc3c(c2)OCCO3)nc2ccccc2c1=O` (stereo not given), -20.1%; under `COc1ccc(CNC(=O)C2CC(c3ccc(F)cc3)=NO2)cc1` (stereo not given), 1.6%.
Under `CCSc1nnc(NC(=O)NC(CC)(C(F)(F)F)C(F)(F)F)s1` stands 19.4%.
For the compound `Fc1ccccc1-c1nc(NCCCN2CCOCC2)c2ccccc2n1`, the cytotoxicity is 11.7%.
Under `O=C(Nc1nc(-c2nc3ccccc3s2)cs1)c1ccco1` stands 1.4%; under `CCOC(=O)N1CCC(NC(=O)CNS(=O)(=O)c2ccc(Br)s2)CC1`, 6.3%.
As for `CCOc1c(OC)cccc1C1CC(=O)Nc2cc3c(cc21)OCCO3` (stereo not given), the cytotoxicity was 8.9%.
Under `CCOC(=O)CC(=O)CSc1nc(N)c(C#N)c(-c2ccc(Cl)cc2)c1C#N` stands 68.4% (active); under `Cc1csc2ncc(C(=O)NCc3ccccn3)c(=O)n12`, -11.8%; under `Cc1cc(C)nc(SCc2nnc(SCc3ccccc3Cl)o2)n1`, -16.5%.
Under `C=CCn1c(SCCN2CCOCC2)nc2c1c(=O)[nH]c(=O)n2C` stands -10.8%; under `COC(=O)c1c(-c2cccs2)csc1NC(=O)CN1CCOCC1`, 4.8%.
Under `Cc1ccc(NC(=O)CSCc2c(C)noc2C)cc1C` stands -2.9%; under `COc1ccc(CCNC(=O)COc2ccc(S(=O)(=O)N3CCOCC3)cc2)cc1`, 8.2%.
As for `CCCN1Cc2cccc(C(=O)Nc3cc(OC)cc(OC)c3)c2C1=O`, the cytotoxicity is 16.6%.
Under `CCCNc1nc2c(c(=O)[nH]c(=O)n2C)n1Cc1ccc(F)cc1` stands 8.2%; under `CCOC(=O)Nc1sc(=S)n(C)c1C`, -11.2%; under `O=C(NCC1CCCO1)c1csc2c1CCCCC2` (stereo not given), -11.1%.
In the case of `COc1ccc(N=c2oc3cc(O)ccc3cc2C(=O)NCC2CCCO2)cc1` (stereo not given), the cytotoxicity was -0.1%.
Turning to `Cc1ccc(C)c(OCC(=O)Nc2cc(C)on2)c1`, the cytotoxicity is 4.9%.
